Calls of active or inactive are those of the source. Unless noted, how the calls were made is not given here.

The values that follow come from PubChem BioAssay.

Experiment [1] can be described thus: liver-stage malaria parasite load reduction – cell-based, known kinase inhibitor set, luminescence, hepatoma host viability (AID 624392).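 Further: infected cells incubated roughly two days before readout.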 The conditions noted are these: Plasmodium liver stage in hepatoma cells, luciferase luminescence, concentration not given here; liver cell % of control: measured here: host liver cell viability; parasite % of control: stronger effect = lower value.

The nature of experiment [2]: altered dexamethasone sensitivity, NF-kB reporter, cell-based, luciferase, IL-1B stimulus (AID 624486).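 On percent of negative control (+Dex): 100% = mean signal of vehicle control wells on the plate.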 Conditions: IL-1B + dexamethasone, luminescence; percent of negative control (+Dex): actives lie on both sides, concentration not given here; z-score: measured here: IL-1B alone, no Dex.
For experiment [3], the target named is Cellular tumor antigen p53 (Homo sapiens) (UniProt P04637). Description: GFP-p53 level modulators in HPV16+ cells – imaging, known kinase inhibitor set, EGFP/DsRed ratio (AID 1053116).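 Further: cells exposed to compounds for 24 h at 37 °C before reading.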 Conditions: GFP-p53 stability, stronger effect = higher value; EGFP object count: measured here: GFP-p53 positive objects count.
The nature of experiment [4]: inducers of IRF3 signaling, differentiated THP-1 – cell-based, PMA-stimulated THP-1, luminescence (AID 1053176). Conditions: PMA-differentiated THP-1, IRF3 reporter luminescence; stronger effect = higher value.
Experiment [5] is described as follows: C. elegans survival during P. aeruginosa infection – whole organism (AID 651566).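 Further: tested at 14 µM; sign flipped so higher z means a lower ratio.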 The conditions noted are these: C. elegans killed by P. aeruginosa, survival ratio.
A short description of experiment [6]: pro-inflammatory signaling induction in mouse macrophages – cell-based, murine, luminescence (AID 652131). Conditions: murine macrophage pro-inflammatory reporter, stronger effect = higher value.
A short description of experiment [7]: MELAS cybrid and Rieske KO viability enhancers – cell-based, MELAS cybrids, Rieske KO mouse fibroblasts, CellTiter-Glo, primary screen (AID 1508586;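 active means mean z-score across replicates of 1.96 or higher in either the MELAS or the Rieske mutant cell line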;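 further: z relative to plate mean and SD of compound and empty wells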). The conditions noted are these: low glucose. On the technique in general: In ATP-based viability assays light output follows the ATP content of the culture.

Chain of Cellular tumor antigen p53 (Homo sapiens) (P04637 whole entry, looked up): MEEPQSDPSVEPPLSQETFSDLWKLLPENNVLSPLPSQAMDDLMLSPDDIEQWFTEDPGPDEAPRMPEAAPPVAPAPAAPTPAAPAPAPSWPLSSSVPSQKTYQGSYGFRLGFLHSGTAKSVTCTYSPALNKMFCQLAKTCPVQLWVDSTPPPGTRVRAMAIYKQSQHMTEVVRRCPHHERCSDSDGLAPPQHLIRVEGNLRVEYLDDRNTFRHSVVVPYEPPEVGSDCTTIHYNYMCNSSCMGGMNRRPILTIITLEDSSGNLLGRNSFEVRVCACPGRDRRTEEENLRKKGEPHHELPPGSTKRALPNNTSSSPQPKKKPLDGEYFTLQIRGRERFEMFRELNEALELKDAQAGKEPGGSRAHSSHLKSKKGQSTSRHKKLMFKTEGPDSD

In the case of `COc1ccc2c(C3=C(c4cn(C)c5ccccc45)C(=O)NC3=O)cn(C)c2c1`, in experiment [1], the liver cell % of control stood at 79.3% and the parasite % of control was 31.4% (inactive). For the same molecule, in experiment [2], the percent of negative control (+Dex) was 113% (inactive) and the z-score is -1.48. For the same molecule, in experiment [3], the EGFP object count turned out to be 66 and the EGFP/DsRed ratio is 0.456 (inactive). Also, the fraction signal in experiment [4] is -0.007 (inactive).

As for `COc1ccc(C2=C(c3cn(C)c4ccccc34)C(=O)NC2=O)cc1`, in experiment [1], the liver cell % of control amounted to 131% and the parasite % of control was 39.3% (inactive). Also, in experiment [2], the percent of negative control (+Dex) was 108% (inactive) and the z-score is -0.1. Moreover, in experiment [3], the EGFP object count stood at 5.5 and the EGFP/DsRed ratio is 0.214 (inactive). The fraction signal in experiment [4] was -0.0115 (inactive).

`Cn1c(=O)c(Oc2cccc(F)c2)cc2cnc(NC3CCOCC3)nc21`: in experiment [1], the liver cell % of control was 112% and the parasite % of control was 65.8% (inactive). For the same molecule, in experiment [2], the percent of negative control (+Dex) was 101% (inactive) and the z-score is 0.78. In experiment [3], the EGFP object count stood at 4 and the EGFP/DsRed ratio is 0.127 (inactive). For the same molecule, in experiment [4], the fraction signal was 0.0015 (inactive).

As for `Cn1cc(C2=C(c3cn(CCCCCSC(=N)N)c4ccccc34)C(=O)NC2=O)c2ccccc21`, in experiment [1], the liver cell % of control was determined as 88.1% and the parasite % of control was 29.3% (inactive). Also, in experiment [2], the percent of negative control (+Dex) is 99.5% (inactive) and the z-score came to 1.02. Moreover, in experiment [3], the EGFP object count came out at 24.5 and the EGFP/DsRed ratio is 0.037 (inactive). Further, in experiment [4], the fraction signal was -0.007 (inactive).

Consider `O=C1NC(=NCCc2ccccc2F)SC1=Cc1ccc2ncccc2c1`, for which, in experiment [1], the liver cell % of control came to 108% and the parasite % of control is 44.4% (inactive). In experiment [2], the percent of negative control (+Dex) is 99% (inactive) and the z-score was found to be 0.18. Besides, in experiment [3], the EGFP object count was determined as 12.5 and the EGFP/DsRed ratio was 0.349 (inactive). Besides, the fraction signal in experiment [4] is -0.0025 (inactive).

As to `CC(C)c1[nH]nc2c1N=C(c1ccccc1Cl)c1cc([N+](=O)[O-])ccc1N2`, in experiment [1], the liver cell % of control was 105% and the parasite % of control is 61.2% (inactive). Further, in experiment [2], the percent of negative control (+Dex) was 108% (inactive) and the z-score came to 0.05. Besides, in experiment [3], the EGFP object count was 50.5 and the EGFP/DsRed ratio is 1.11 (active). The fraction signal in experiment [4] is -0.0115 (inactive).

As for `Fc1ccc(-c2ncn(C3CCNCC3)c2-c2ccnc(Oc3ccc4c(c3)OCO4)n2)cc1`, the liver cell % of control in experiment [1] came out at 71.9%. For the same molecule, the parasite % of control in experiment [1] is 187% (inactive). Moreover, the percent of negative control (+Dex) in experiment [2] was 107% (inactive). Further, the z-score was 0.635 in experiment [2]; 0.22 (inactive) in experiment [5]; 0.062 (inactive) in experiment [6]; -0.249 (inactive) in experiment [7] (MELAS cybrid survival, CellTiter-Glo 48 h, stronger effect = higher value); -0.36 in experiment [7] (Rieske KO mouse fibroblast survival, CellTiter-Glo 72 h). In addition, in experiment [3], the EGFP object count turned out to be 6.5. Besides, the EGFP/DsRed ratio in experiment [3] was 0.159 (inactive). Further, in experiment [4], the fraction signal was -0.0065 (inactive).

As to `Cn1cc(C2=C(c3cn(C)c4ccc(OCc5ccccc5)cc34)C(=O)NC2=O)c2ccccc21`, in experiment [1], the liver cell % of control was determined as 97.7% and the parasite % of control was 46.6% (inactive). In experiment [2], the percent of negative control (+Dex) is 101% (inactive) and the z-score was -0.035. Besides, in experiment [3], the EGFP object count was determined as 4.5 and the EGFP/DsRed ratio was 0.132 (inactive). Also, the fraction signal in experiment [4] was -0.016 (inactive).

Consider `Cn1cc(C2=C(c3cn(C)c4ccc(N)cc34)C(=O)NC2=O)c2ccccc21`, for which, in experiment [1], the liver cell % of control came to 95.1% and the parasite % of control was 36.7% (inactive). In experiment [2], the percent of negative control (+Dex) was 98% (inactive) and the z-score was found to be 0.385. In experiment [3], the EGFP object count stood at 11 and the EGFP/DsRed ratio was 0.25 (inactive). In addition, in experiment [4], the fraction signal was -0.0115 (inactive).

Regarding `COc1cccc(C2=C(c3c(C)n(C)c4ccccc34)C(=O)NC2=O)c1`, in experiment [1], the liver cell % of control was determined as 97.6% and the parasite % of control was 66.1% (inactive). Also, in experiment [2], the percent of negative control (+Dex) is 91% (inactive) and the z-score is -0.5. For the same molecule, in experiment [3], the EGFP object count stood at 6 and the EGFP/DsRed ratio is 0.121 (inactive). Further, the fraction signal in experiment [4] was -0.0005 (inactive).

For the molecule `Nc1c(C(=O)c2cccc(OCCN3CCOCC3)c2)cnn1-c1ccc(F)cc1`, in experiment [1], the liver cell % of control came to 121% and the parasite % of control is 47.9% (inactive). Also, in experiment [2], the percent of negative control (+Dex) was 100% (inactive) and the z-score was 0.485. Also, in experiment [3], the EGFP object count was 4 and the EGFP/DsRed ratio was 0.127 (inactive). In addition, in experiment [4], the fraction signal is -0.009 (inactive).

Consider `Cn1cc(C2=C(c3cccnc3)C(=O)NC2=O)c2ccccc21`, for which, in experiment [1], the liver cell % of control amounted to 312% and the parasite % of control is 2% (active). Besides, in experiment [2], the percent of negative control (+Dex) is 110% (inactive) and the z-score is -1.34. Besides, in experiment [3], the EGFP object count worked out at 8.5 and the EGFP/DsRed ratio is 0.135 (inactive). Further, the fraction signal in experiment [4] is -0.005 (inactive).

`CCCn1cc(C2=C(c3cn(C)c4ccccc34)C(=O)NC2=O)c2ccccc21`: in experiment [1], the liver cell % of control was found to be 101% and the parasite % of control is 78.5% (inactive). Further, in experiment [2], the percent of negative control (+Dex) is 102% (inactive) and the z-score was 0.09. For the same molecule, in experiment [3], the EGFP object count turned out to be 17.5 and the EGFP/DsRed ratio is 0.158 (inactive). For the same molecule, the fraction signal in experiment [4] was 0.0035 (inactive).

In the case of `Nc1c(C(=O)c2cccc(-c3cccnc3)c2)cnn1-c1ccc(F)cc1`, in experiment [1], the liver cell % of control stood at 219% and the parasite % of control was 7.92% (inactive). Besides, in experiment [2], the percent of negative control (+Dex) was 111% (inactive) and the z-score was 0.475. Further, in experiment [3], the EGFP object count worked out at 3 and the EGFP/DsRed ratio was 0.0451 (inactive). In addition, in experiment [4], the fraction signal is -0.005 (inactive).

As to `COc1cc[nH]c1C=C1C(=O)Nc2ccc(F)c(C#CC3(O)CCOCC3)c21`, in experiment [1], the liver cell % of control worked out at 128% and the parasite % of control was 1.61% (active). Further, in experiment [2], the percent of negative control (+Dex) was 122% (inactive) and the z-score is -1.81. Besides, in experiment [3], the EGFP object count is 6 and the EGFP/DsRed ratio was 0.109 (inactive). In addition, the fraction signal in experiment [4] was -0.0095 (inactive).

For the molecule `CNc1ncc2cc(Oc3ccc(F)cc3F)c(=O)n(C)c2n1`, in experiment [1], the liver cell % of control came out at 109% and the parasite % of control is 65.3% (inactive). Further, in experiment [2], the percent of negative control (+Dex) is 94.5% (inactive) and the z-score came out at 1.49. Moreover, in experiment [3], the EGFP object count was 2.5 and the EGFP/DsRed ratio was 0.0112 (inactive). In addition, the fraction signal in experiment [4] was -0.001 (inactive).

Take `Cn1c(=O)c(Oc2ccc(F)cc2F)cc2cnc(NC3CCC(O)CC3)nc21` (stereo not given): in experiment [1], the liver cell % of control stood at 112% and the parasite % of control was 60.3% (inactive). For the same molecule, in experiment [2], the percent of negative control (+Dex) was 85% (inactive) and the z-score is -0.62. Also, in experiment [3], the EGFP object count turned out to be 5 and the EGFP/DsRed ratio was 0.154 (inactive). In addition, in experiment [4], the fraction signal is -0.0095 (inactive).

Regarding `O=C1NC(=NCc2ccccc2Br)SC1=Cc1ccc2ncccc2c1`, in experiment [1], the liver cell % of control came out at 130% and the parasite % of control was 32.9% (inactive). Moreover, in experiment [2], the percent of negative control (+Dex) was 85.5% (inactive) and the z-score was -0.56. In experiment [3], the EGFP object count is 8 and the EGFP/DsRed ratio is 0.253 (inactive). Besides, the fraction signal in experiment [4] is -0.0095 (inactive).
